{"source": "PubChem BioAssay AID2315", "about": "(National Center for Advancing Translational Sciences (NCATS), 2010)", "note": "Hit rate of the full screen: of about 290,000 compounds, about 27,000 (9.3%) were called active. The sample holds actives, similar compounds and a random draw of the others, so the mix is not that of the screen. No stated cut-off is given here; in the data, active means inhibition mostly above about 28% (no sharp cut-off); inactive means mostly below about 43%.", "data": [{"test": "A qHTS for Small Molecule Inhibitors of Shiga Toxin; further: 0% is about no effect", "details": "Vero cells, Shiga toxin protein synthesis inhibition reporter; at 38.7 µM, active compounds read high", "values": [{"smiles": "COCCNC(=O)CN(Cc1ccco1)C(=O)CCC(=O)Nc1nccs1", "inhibition": "-8.05% (inactive)"}, {"smiles": "COc1ccc(-c2[nH]nc(-c3ccccc3)c2-c2nc3ccccc3[nH]2)cc1", "inhibition": "-19.5% (inactive)"}, {"smiles": "Cc1cc(S(=O)(=O)NC2CCCC2)ccc1-n1cnnn1", "inhibition": "-8.85% (inactive)"}, {"smiles": "COCC(=O)N1CCCC(C(=O)c2ccc(C(F)(F)F)cc2)C1", "note": "(stereo unspecified)", "inhibition": "-8.8% (inactive)"}, {"smiles": "NC(=O)c1ccc(NC(=O)COC(=O)c2c3c(nc4ccccc24)/C(=C\\c2ccc4c(c2)OCO4)CCC3)cc1", "inhibition": "59.8% (active)"}, {"smiles": "O=C(NC1CCCC1)C1CCN(C(=O)Nc2cccc(Cl)c2)CC1", "inhibition": "-5.04% (inactive)"}, {"smiles": "COc1ccc(OCC(=O)Nc2ccc(NC(=O)c3ccco3)c(C)c2)cc1", "inhibition": "19.3% (inactive)"}, {"smiles": "O=C(CSc1nnc(-c2ccccc2O)o1)NC1CCCCC1", "inhibition": "-7.64% (inactive)"}, {"smiles": "COc1ccc(/C=N/NC(=O)c2cccc(C(F)(F)F)c2)cc1", "inhibition": "17.5% (inactive)"}, {"smiles": "COc1ccc(NC(=S)N2CCC(NC(=O)c3cccc(F)c3)CC2)cc1", "inhibition": "-12.4% (inactive)"}, {"smiles": "COc1ccccc1NC(=O)CSc1nnc(CNC(=O)c2ccccc2F)o1", "inhibition": "15.5% (inactive)"}, {"smiles": "Cc1ccc(N2C(=O)C3C4C=CC(CC4)C3C2=O)cc1Cl", "note": "(stereo unspecified)", "inhibition": "6.23% (inactive)"}, {"smiles": "COC(=O)c1ccc(C(=O)OC)c(NC(=S)N2CCN(c3ccc(F)cc3)CC2)c1", "inhibition": "-8.17% (inactive)"}, {"smiles": "Cc1c(C(=O)OC(C)C)sc(NC(=O)c2cccnc2)c1C#N", "inhibition": "30.6% (inactive)"}, {"smiles": "CN(c1ccccc1)S(=O)(=O)c1ccc(C(=O)NCCc2ccccc2)cc1", "inhibition": "50.1% (active)"}, {"smiles": "O=C(NCCc1ccc(F)cc1)c1n[nH]c2ccccc12", "inhibition": "69.4% (active)"}, {"smiles": "COc1ccccc1-c1nc(SC)n[nH]1", "inhibition": "50.6% (inactive)"}, {"smiles": "CCOC(=O)C1=C(c2ccccc2)NC(=O)NC1c1cc(OC)c(OC)cc1OC", "note": "(stereo unspecified)", "inhibition": "-5.08% (inactive)"}, {"smiles": "COC(=O)C(CC(C)C)NS(=O)(=O)c1cc(Br)ccc1Br", "note": "(stereo unspecified)", "inhibition": "40.7% (inactive)"}, {"smiles": "COc1ccc(C(=O)N/N=c2\\oc3ccccc3cc2C(N)=O)cc1", "inhibition": "55.8% (inactive)"}, {"smiles": "O=C(COC(=O)c1ccc2c(c1)OCCO2)NCc1ccccc1", "inhibition": "19.3% (inactive)"}, {"smiles": "O=C(Nc1cccc(OC(=O)N2CCCCC2)c1)N1CCOCC1", "inhibition": "-5.26% (inactive)"}, {"smiles": "O=c1oc2ccccc2c(NC2CCCCC2)c1NS(=O)(=O)c1ccc(Cl)cc1", "inhibition": "-3.24% (inactive)"}, {"smiles": "Cc1c(Cl)cccc1NC(=O)[C@@]1(CC(=O)O)CC(/C=C/c2ccccc2)=NO1", "inhibition": "4.14% (inactive)"}, {"smiles": "C=CCC1=C/C(=C\\c2c(N)n3nc(CC(=O)N4CCOCC4)sc3nc2=O)C=C(OC)C1=O", "inhibition": "-1.44% (inactive)"}, {"smiles": "COc1ccc(/C=C/C(=O)c2ccc(OC)cc2O)cc1", "inhibition": "42.2% (active)"}, {"smiles": "CC(C(=O)NCC1CCCCC1)N(C)Cc1cccc(Cl)c1", "note": "(stereo unspecified)", "inhibition": "25.2% (inactive)"}, {"smiles": "CS(=O)(=O)N1CCc2nc(-c3ccccc3)sc2C1", "inhibition": "99.9% (active)"}, {"smiles": "CCOC(=O)c1cccc(NC(=O)CCc2nnc3ccc(N4CCOCC4)nn23)c1", "inhibition": "-1.45% (inactive)"}, {"smiles": "CN(c1cccc(NC(=O)c2ccc(CN3CCc4ccccc4C3)cc2)c1)S(C)(=O)=O", "inhibition": "-12% (inactive)"}, {"smiles": "O=C(CNCc1ccc(F)cc1)Nc1ccccc1-c1ccccc1", "inhibition": "-4.12% (inactive)"}, {"smiles": "O=C(Nc1ccccc1)c1cc2ccccc2[nH]1", "inhibition": "116% (active)"}, {"smiles": "O=C(CC1CCCCC1)NCc1ccco1", "inhibition": "-2.21% (inactive)"}, {"smiles": "O=C(NCCCc1ccccc1)C1CCC(=O)N(CCc2ccc(Cl)cc2)C1", "note": "(stereo unspecified)", "inhibition": "35.2% (active)"}, {"smiles": "Cc1ccc(-n2c(C)nnc2SCC(=O)NC2CC2)cc1", "inhibition": "-29.3% (inactive)"}, {"smiles": "CC1CCC2CCCCC2N1C(=O)c1cc([N+](=O)[O-])cc([N+](=O)[O-])c1", "note": "(stereo unspecified)", "inhibition": "-16.8% (inactive)"}, {"smiles": "Cc1cc(=O)oc2c3c(cc(OCC(=O)NCCC(=O)N[C@@H](C)C(=O)O)c12)OC(C)(C)CC3", "inhibition": "-4.24% (inactive)"}, {"smiles": "Cc1ccccc1C(=O)N1CCC(C(=O)Oc2ccc(C#N)cc2)CC1", "inhibition": "-13.3% (inactive)"}, {"smiles": "CC1=Nn2c(nnc2-c2ccccc2)SC1", "inhibition": "-3.08% (inactive)"}, {"smiles": "Cc1nn(Cc2ccccc2)c(C)c1NS(=O)(=O)c1ccccc1", "inhibition": "-5.63% (inactive)"}, {"smiles": "COc1ccc(-c2nn(-c3ccccc3)cc2C(=O)Nc2nccs2)cc1OC", "inhibition": "12.9% (inactive)"}, {"smiles": "CCS(=O)(=O)N1CCC(N2CCN(c3ccccc3)CC2)CC1", "inhibition": "-4.18% (inactive)"}, {"smiles": "CN(CCNC(=O)c1cc2c(-c3ccccc3F)nn(C)c2s1)C1CCCCC1", "inhibition": "-4.2% (inactive)"}, {"smiles": "Cc1ccccc1OCC(=O)NCC(=O)OCC(=O)c1ccc2ccccc2c1", "inhibition": "12.1% (inactive)"}, {"smiles": "O=S(=O)(NCc1ccco1)c1cnc(Cl)c(Cl)c1", "inhibition": "-12.1% (inactive)"}, {"smiles": "COc1cccc(NC(=O)COc2cc(C)cc3oc(=O)cc(C)c23)c1", "inhibition": "-4.63% (inactive)"}, {"smiles": "CN1OC(COC(=O)c2ccc(Cl)cc2)CC1c1ccccc1", "note": "(stereo unspecified)", "inhibition": "50.7% (active)"}, {"smiles": "CC(C)NC(=O)N1CCN(c2ccncc2S(=O)(=O)N2CCCCC2)CC1", "inhibition": "-38.7% (inactive)"}, {"smiles": "CCCc1cc(C(=O)N2CCCC(CO)(CCCc3ccccc3)C2)n(C)n1", "note": "(stereo unspecified)", "inhibition": "-8.83% (inactive)"}, {"smiles": "COc1ccc(S(=O)(=O)N2CCN(C(=S)NCC3CCCO3)CC2)cc1OC", "note": "(stereo unspecified)", "inhibition": "-11.6% (inactive)"}, {"smiles": "CCn1cc(CN2CCC(n3nccc3NC(=O)CCCc3ccccc3)CC2)c(C)n1", "inhibition": "-4.01% (inactive)"}, {"smiles": "C/C(=N\\NS(=O)(=O)c1ccc(Cl)cc1)c1ccc(NC(=O)c2ccco2)cc1", "inhibition": "34% (active)"}, {"smiles": "Cc1cccc(CC(=O)N2CCN=C2SCc2ccc([N+](=O)[O-])cc2)c1", "inhibition": "2.92% (inactive)"}, {"smiles": "CCOC(=O)C1(Cc2cccc(OC)c2)CCN(C(C)COC)CC1", "note": "(stereo unspecified)", "inhibition": "-0.932% (inactive)"}, {"smiles": "O=C(N/N=C\\c1cccnc1)c1cc(-c2ccccc2)nc2c(Cl)cccc12", "inhibition": "-27% (inactive)"}, {"smiles": "Cc1ccc(NC(=O)OCc2cncs2)cc1", "inhibition": "70.8% (active)"}, {"smiles": "COC(=O)c1cccc(C(=O)N2CCC(CCC(=O)NCc3ccc(F)cc3)CC2)c1", "inhibition": "-4.62% (inactive)"}, {"smiles": "CCCCOC(=O)c1[nH]c(C)c(C(=O)OC)c1C", "inhibition": "94.4% (active)"}, {"smiles": "C/C(=N/NS(=O)(=O)c1ccccc1)c1ccc(NC(=O)C(F)(F)F)cc1", "inhibition": "-9.75% (inactive)"}, {"smiles": "O=C1Nc2ccccc2C12Nc1ccccc1S2", "note": "(stereo unspecified)", "inhibition": "103% (active)"}, {"smiles": "CSc1nnc2ccc(-c3ccc(C)cc3)nn12", "inhibition": "5.52% (inactive)"}]}]}
